Out of some 69,000 compounds screened, about 8,600 (12%) showed an effect of 50% or more. This excerpt belongs to a sample that is enriched for strong results.

This test has as its system Plasmodium berghei. As to the kind of experiment: Screen against P. berghei liver stage (PbLuc), transformed with Luciferase, at 10uM. It is filed as functional, HepG2. The settings on record: tested at 10 uM.
For `Cn1c(Cn2ccnc2)nnc1C1CCN(C(=O)c2cccnc2)CC1`, the INHIBITION is -27.4%.
For `COCCN1C(=O)CO[C@H]2CN(Cc3cccc(OC)c3F)C[C@@H]21` the value was 27.8%.
For `Cc1cccc2c1ccn2CCC(=O)O` the value was 17.6%; for `CCCC1(CO)CCCN(Cc2ncccn2)C1` (stereo unspecified), -36.5%.
For `O=C(O)c1nnn(-c2cccc(C(F)(F)F)c2)c1C1CC1` the value was 12.9%.
Turning to `Cc1nn(C)cc1-c1cc(C(=O)N2CCc3ncc(Cl)cc3C2)no1`, the INHIBITION was determined as 38.65%.
Then `CN(Cc1cnn(C)c1)C(=O)NC1CCCC1`, with 8.38%; and `CN(C)C(=O)c1cc(S(=O)(=O)N2CCCC2Cn2ccnc2)cn1C` (stereo unspecified), with 61.5%; and `COCCN1CCCn2c(nc(Cn3cncn3)cc2=O)C1`, with 13.6%.
For `CNC(=O)[C@@]12CCO[C@@H]1CCN(Cc1scnc1C)C2` the value was 19%; for `CN(c1ccc(C(N)=O)nn1)C1CCC1`, -8.73%; for `COCCC1COC2(CCN(C(=O)c3ccco3)CC2)C1` (stereo unspecified), 29.6%.
Then `Cc1cccc(C(=O)N2CCc3ncnc(C4CCOC4)c3CC2)n1` (stereo unspecified), with 15.9%; and `CCN(C)S(=O)(=O)N(CC)Cc1cccc(-c2ccncc2)c1`, with 58.3%; and `c1cnc(N2CCC3(CCN(CC4CCOCC4)CC3)C2)nc1`, with 5.67%.
Regarding `Cc1cc2c(cc1CN1CCCCC1CCn1ccnc1C)OCO2` (stereo unspecified), the INHIBITION worked out at 13.7%.
For `Cc1noc(C)c1-c1cc(CC2CCN(C(=O)c3cc[nH]n3)C2)ncn1` (stereo unspecified) the value was 21.9%; for `COc1ccc(CNC(=O)c2ccc(=O)n(C)c2)cc1C`, 11.8%; for `O=C(c1ccc(Cl)cc1)N1CCn2c(nn(-c3cccc(Cl)c3)c2=O)C1`, 54%.
For `Cc1c(CCC(=O)N2CCOC(c3cnccn3)C2)cnn1C` (stereo unspecified) the value was -10.4%; for `Cc1csc(N2CCN(C(=O)Cc3ccc(C)s3)CC2)n1`, -23.8%.
As to `Cn1cccc1C(=O)N1CCn2nnc(COc3cccnc3)c2C1`, the INHIBITION stood at -6.21%.
Then `CC(C)c1nnc2n1CCN(Cc1cccc3c1OCCO3)C2`, with -67.8%; and `CCOCC(=O)N1CSCC1C(=O)N(C)Cc1ccco1` (stereo unspecified), with 17.5%; and `NC1CCC(Nc2nccc(CCC(F)(F)F)n2)CC1` (stereo unspecified), with 75.6%.
Then `O=C(c1cc(F)cc(Cl)c1)N1C[C@H]2CC[C@@H](C1)N(Cc1ccccc1)C2`, with -31.3%.
For `O=S(=O)(C1CC1)N1CCO[C@H]2[C@H](OCC3CC3)CC[C@@H]21` the value was -2.35%; for `COc1ccc(-c2ccnc3nc(N4CCCC4)[nH]c(=O)c23)cc1OC`, 40%.
In the case of `CC(C)CNC(=O)c1[nH]nc(C2CC2)c1Br`, the INHIBITION is given as -7.46%.
For `Cc1cc(C2CCCCN2C(=O)c2cccn2C)nc2nccn12` (stereo unspecified) the value was 18.3%.
Then `c1cnc(NCc2cncc3c2CCN(Cc2ccsc2)C3)nc1`, with 60.2%; and `CC(C)c1nccc(-c2nccn2CCN(C)S(C)(=O)=O)n1`, with -21.9%; and `CC(=O)NCCNC(=O)NCc1ccc(Br)cc1Cl`, with 4.41%.
Then `Cc1nc2n(n1)CC(NCc1cc(Cl)c3c(c1)OCCO3)CC2` (stereo unspecified), with 13.6%; and `Cc1csc(NC(=O)[C@@H]2C[C@H]3[C@H](CCN3S(C)(=O)=O)O2)n1`, with 61.3%.
With `Cc1nnc(SCCCNC(=O)c2ccc3c(c2)OCO3)s1`, the INHIBITION was 33.4%.
Then `COc1ccc(F)cc1S(=O)(=O)NCCn1cnc(C)cc1=O`, with 41.7%; and `CCCn1ccnc1-c1nccn1CCN(C)C`, with 34.1%.
On to `Cc1n[nH]cc1CNC1CCN(c2cccc(C(F)(F)F)c2)CC1`, for which the INHIBITION was determined as 78.6%.
For `CSc1ccccc1C(=O)Nc1ccc(OC2CCN(C)CC2)cc1` the value was 11.8%.
With `Cc1cc(NC(=O)N2CCOC(C(N)=O)C2)ccc1Br` (stereo unspecified), the INHIBITION is given as -62.8%.
For `C[C@H](NC(=O)c1cccc(CCC(C)(C)O)c1)C(N)=O` the value was 10.3%; for `Cc1nn(C)cc1CN1CCc2nc3sccc3c(=O)n2CC1`, 30.5%.
Turning to `O=C1CC(c2ccc(C(F)(F)F)cc2)c2snc(C(=O)O)c2N1` (stereo unspecified), the INHIBITION came to 42.4%.
Then `CCc1nsc(N2CCN(C(=O)COc3ccccc3)CC2)n1`, with -39.2%; and `CN1CCC2(CCCN(C(=O)c3cncn3C)C2)CC1`, with 29%.
In the case of `Cc1oncc1C(=O)N1CCC2(CC1)CN(S(C)(=O)=O)c1ccccc12`, the INHIBITION is -13.4%.
Then `COc1cccc2cc(CNC(=O)N3CCC(C(N)=O)CC3)oc12`, with -36.1%.
For `CN(C)C(CNC(=O)c1[nH]nc(C2CC2)c1Br)C1CC1` (stereo unspecified) the value was -4.15%.
For `CN(C)C[C@H]1OC[C@@H]2CCN(C(=O)NCc3cccc(F)c3)C[C@@H]21` the value was 61.9%; for `O=c1c2c[nH]c(N3CCCC3)nc-2cn1C1CCS(=O)(=O)C1` (stereo unspecified), 42.1%.
